Test results from PubChem BioAssay AID1209 (Sanford-Burnham Center for Chemical Genomics, 2008).
The campaign covered roughly 190,000 compounds. About 810 (0.43%) were called active. The sample as a whole holds a higher share of actives than the screen did. Values without a mark were called inactive. Cut-off read from the data, not from the text of the source: active = inhibition above about 50%; inactive = the rest.

target: Mannose-6-phosphate isomerase (Homo sapiens) (UniProt P34949); test: MPI enzyme activity inhibition – biochemical, fluorescence intensity, coupled assay, primary screen (AID 1209); settings: purified PMI enzyme, at 20 µM, hits give high values;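 note: plate controls were DMSO vehicle for no effect and wells lacking substrate for full effect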
Sequence (P34949 whole entry, looked up): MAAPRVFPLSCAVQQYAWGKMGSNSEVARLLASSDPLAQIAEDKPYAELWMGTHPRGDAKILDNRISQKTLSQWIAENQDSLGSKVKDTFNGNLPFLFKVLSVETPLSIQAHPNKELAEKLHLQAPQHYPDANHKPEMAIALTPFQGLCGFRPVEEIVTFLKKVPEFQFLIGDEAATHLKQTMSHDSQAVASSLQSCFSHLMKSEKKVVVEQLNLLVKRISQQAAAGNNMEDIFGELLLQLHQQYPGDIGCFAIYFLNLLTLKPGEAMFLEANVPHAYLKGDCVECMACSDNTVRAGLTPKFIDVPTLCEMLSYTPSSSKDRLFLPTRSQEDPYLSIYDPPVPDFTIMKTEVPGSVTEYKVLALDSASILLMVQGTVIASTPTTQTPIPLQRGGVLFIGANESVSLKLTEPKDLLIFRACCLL

Row | Structure (SMILES) | inhibition
1 | O=C(NC(NC(=O)c1ccccc1)C(=O)c1ccccc1)c1ccccc1 | 109% (active)
2 | COCCN(CCOC)S(=O)(=O)c1ccc(C(=O)Nc2sc3c(c2C(N)=O)CCCCC3)cc1 | 3.2%
3 | COc1ccccc1NS(=O)(=O)c1cccc(NC(=O)c2ccc3ccccc3n2)c1 | 17.4%
4 | CCOC(=O)c1sc(NC(=O)CSc2n[nH]c(-c3ccccc3)n2)c(C#N)c1C | 51.7% (active)
5 | O=C(CSc1nc2cc(S(=O)(=O)N3CCOCC3)ccc2o1)Nc1c(F)cccc1F | 31.9%
6 | Cc1ccc(/C=C(/C#N)C(=O)NC(=O)Oc2ccccc2)cc1 | 4.9%
7 | COc1ccc(OC)c(NC(=O)CN2C(=O)C3(OCCCO3)c3ccccc32)c1 | 11%
8 | Oc1ccc(-c2nc(-c3ccc(O)c(O)c3)cs2)cc1 | 54.3% (active)
9 | COc1ccc(NC(=S)N/N=C2\CC(C)(C)Oc3ccc(O)cc32)cc1 | 5.4%
10 | Cc1ccc(C)c(NC(=S)Nc2cccnc2)c1 | -7%
11 | O=C(C1=C(c2ccccc2)C(=O)c2ccccc2C1=O)c1ccccc1 | 48.7%
12 | O=[N+]([O-])c1ccc(O)c2ncccc12 | -7.5%
13 | CC1CN(S(=O)(=O)c2cccs2)CC(C)O1 (stereo not drawn) | -2.4%
14 | COc1cc(C(=O)O/N=C2\C=CC(=O)C(C)=C2)cc(OC)c1OC | 50.7% (active)
15 | COc1ccccc1NC(=O)N(Cc1cccs1)Cc1cc2cc3c(cc2[nH]c1=O)OCO3 | 9.9%
16 | Cc1ccccc1CN1N=C(/C=C/c2ccccc2)CCC1=O | -3.6%
17 | COc1cc(C(=S)N2CCCC2)cc(OC)c1O | 17.5%
18 | Cc1cc2c(C)cc(=O)oc2c2c1NCCC2 | 25.3%
19 | Cc1c(Nc2nc(-c3ccc(Cl)cc3)cs2)c(=O)n(-c2ccccc2)n1C | 20.6%
20 | O=C(COC(=O)c1cccnc1Cl)NCC1CCCO1 (stereo not drawn) | -1.2%
21 | Cc1ccccc1-n1nnnc1SCc1ncc(-c2ccccc2)o1 | 5.3%

Row | Structure (SMILES) | inhibition
22 | CC(C)N(CC#CC(O)(c1ccccc1)c1ccccc1)CCO | -9.6%
23 | Cc1cc(NC(=O)CSc2nnc(NC(=O)C3CC(=O)N(c4ccccc4)C3)s2)no1 (stereo not drawn) | -9.8%
24 | CC(=O)c1c(OC(=O)c2ccco2)c2ccccc2n1C | 4%
25 | Cc1cccc(CN2CCN(CC(=O)NCc3cccs3)C2=O)c1 | -8.2%
26 | COc1cc(O)c(NC(C)=O)c2nonc12 | 64.6% (active)
27 | CCn1c(SCC(=O)N2CCN(c3ccc(F)cc3)CC2)nnc1-c1ccncc1 | 8.1%
28 | CC1CCN(C(=O)c2ccc(SCc3ccccc3F)c([N+](=O)[O-])c2)CC1 | 20%
29 | Oc1ccc2ccccc2c1/C=N/n1cnnc1 | 15.7%
30 | COC(=O)Cc1cc(=O)n(-c2ccccc2)[nH]1 | 11%
31 | COc1ccc(CNC(=O)C(c2cccs2)N(C(=O)c2csnn2)C2CC2)cc1 (stereo not drawn) | 93% (active)
32 | CCCC(=O)Nc1ccc(C(=O)Nc2ccc([N+](=O)[O-])cc2OC)cc1 | -20.7%
33 | Cc1ccc(-n2c(=S)[nH]c3sc4c(c3c2=O)CCC4)cc1 | 2.3%
34 | CCOc1cc(CNc2ncn[nH]2)ccc1OCC(=O)NC(C)(C)C | 7%
35 | CCNc1nc(NCC)nc(N/N=C/c2ccc(N(C)C)cc2)n1 | -12.9%
36 | CCCSc1nnc2nc(C)cc(C)n12 | -2.6%
37 | COc1cc(C(=O)OCC(=O)N(C)C)cc(NC(=O)c2ccco2)c1OC | 5.7%
38 | CCOC(=O)CSc1nc2ccc(S(=O)(=O)N3CCOCC3)cc2[nH]1 | -11.2%
39 | COc1cc(CNc2ccc(N3CCOCC3)cc2)cc(Br)c1OC | -0.4%
40 | Oc1c(CN2CCCCC2)cc(Br)c2cccnc12 | 51.6% (active)
41 | Cc1ccc(C)c(N2C(=N)S/C(=C\c3ccc(-c4ccccc4C(=O)O)o3)C2=O)c1 | 18.5%
42 | O=C(NCC1CCCO1)c1ccccc1 (stereo not drawn) | 11.6%

Row | Structure (SMILES) | inhibition
43 | CCOC(=O)c1c(-c2ccc(C)cc2)csc1/N=C/N(C)C | 12.2%
44 | Cc1ccccc1CNC(=O)Cc1cccs1 | 2%
45 | CCOc1cc(-c2nc(-c3ccccc3)c(-c3cc([N+](=O)[O-])ccc3C)[nH]2)ccc1O | 14.4%
46 | Fc1ccc(Nc2nc3ccccc3s2)cc1 | 7.9%
47 | Cc1noc(NS(=O)(=O)c2ccc(NC(=O)C34CC5CC(C3)CC(n3cnc(Br)n3)(C5)C4)cc2)c1C | 0.3%
48 | COC(=O)c1cc(O)c(O)c(O)c1 | 34%
49 | CCCC1=C(C(=O)OCC)C(/C=C/c2ccccc2)n2ncnc2N1 (stereo not drawn) | 2.4%
50 | Cc1sc(NC(=S)Nc2ccc(F)cc2)c(C(N)=O)c1C | 51.8% (active)
51 | Cc1c(C(=O)N/N=C/c2ccc(-c3ccccc3[N+](=O)[O-])o2)sc(N)c1C#N | 55.1% (active)
52 | O=C(/C=C/c1ccc([N+](=O)[O-])cc1)N(c1ccccn1)C1CCCCC1 | -38.1%
53 | O=C(c1ccccc1)c1coc2c1C(=O)c1ccccc1C2=O | -42.6%
54 | O=C(CCN1CCN(c2ccccc2)CC1)N/N=C/c1ccc(O)c(O)c1O | 57.4% (active)
55 | COc1ccc(C[C@H]2CN3C(=NC[C@@H]3C(C)C)N2CCNC(=O)CCC2CCCCC2)cc1 | 7.4%
56 | O=C(COC(=O)c1cnccn1)NCc1ccc2c(c1)OCO2 | -15.9%
57 | NCCCC[C@@H]1NC(=O)[C@H](CCC(=O)O)NC(=O)c2cc([N+](=O)[O-])cc(I)c2OCC[C@@H](C(N)=O)NC1=O | -36.4%
58 | O=C(C1CCCN(CCCc2ccccc2)C1)N1CCCCCC1 (stereo not drawn) | -9.9%
59 | CCN(CC)c1ccc(C=Nc2ccccc2C)c(O)c1 | 27.1%
60 | COc1ccc(CC(=O)Nc2ccc(S(=O)(=O)NCC3CCCO3)cc2)cc1 (stereo not drawn) | 2.9%
61 | CCN1CCc2c(C#N)c(NCc3ccccc3)nc(N(CC)CC)c2C1 | 3%
62 | Cc1ccc(C(=O)c2c(NC(=O)c3ccccc3)sc(C)c2C)cc1 | 59.8% (active)
63 | Oc1ccc(-c2cn3c(n2)SCC3)cc1O | 59.5% (active)
